Records with an inconclusive call do not appear. The source made the active and inactive calls. The call rests on the fitted dose curve; in most records, active means well fitted inhibition curve with a large enough effect; inconclusive means small, poorly fitted or top-dose-only effect; inactive means flat fitted curve, though single readings scatter.
target: Luciferin 4-monooxygenase (Photinus pyralis) (UniProt P08659); test: FLuc inhibitory activity for the follow-up compounds in a biochemical assay with Km concentrations of substrate and 500microM CoASH; conditions: purified FLuc, Km substrates + 500 uM CoASH, luminescence; series mostly up to 57.5 µM
Source text: NCGC Assay Overview: Firefly (Photinus pyralis) luciferase is one of the most commonly used transcriptional reporters. It is considered one of the more dynamically responsive reporters - that is, responsive to changes in reporter transcription - as it requires no post-translational modifications and is enzymatically active directly after protein synthesis (Wood, 1998). With no endogenous expression in mammalian cells and without the requirement of external excitation, it offers very little background signal, thus generally providing excellent signal to background for most assays. Previous profiling work to determine the prevalence of compounds that affect FLuc enzymatic activity (PubChem AID 411) identified that ~3% of the MLSMR library (then at ~72K) inhibited FLuc. […] Of the compounds identified in this profile that inhibited FLuc, 151 compounds were selected for further analysis, in an effort to better understand their mode of inhibiting FLuc. The assay described here was to determine the activity of the compounds in an FLuc assay that contained KM concentrations of substrates and 500uM CoASH.
NCGC Assay Protocol Summary: Reagents: 50mM Tris acetate, pH 7.5; 10mM Mg acetate; 10uM D-luciferin (Sigma #L9504); 10uM ATP; 0.01% Tween-20; 0.05% BSA; 10nM P. pyralis luciferase (Sigma #L9506); 500 uM CoASH Control compounds used were two known firefly luciferase inhibitors (3-(5-(3-chlorophenyl)-1,2,4-oxadiazol-3-yl)benzoic acid and 5-(2-fluorophenyl)-3-phenyl-1,2,4-oxadiazole), and DMSO. Three microliters containing firefly luciferase substrates in buffer (final concentrations: 50mM Tris acetate, pH 7.5, 10mM Mg acetate, 0.01% Tween-20, 0.05% BSA, 10uM D-luciferin, 10uM ATP, and 500 uM CoASH) are dispensed into each well of a Greiner white, solid-bottom 1536-well format plate using a flying reagent dispenser (FRD). These assay plates were then treated with 23nL of compound or DMSO using a Kalypsys pin tool, which allows for delivery of a 12-point intraplate titration of each compound to the assay plate (quantitative HTS), with a final compound concentrations ranging from approximately ~60uM to 0.3nM. One microliter of firefly luciferase in 500mM Tris-acetate buffer was then delivered by FRD to each well for a final enzyme concentration of 10nM. Luciferase activity was then measured using a ViewLux CCD imager (PerkinElmer), with an average exposure time of 2-30 seconds (2X binning, medium/high gain).

Luciferin 4-monooxygenase (Photinus pyralis), sequence (P08659 whole entry, looked up): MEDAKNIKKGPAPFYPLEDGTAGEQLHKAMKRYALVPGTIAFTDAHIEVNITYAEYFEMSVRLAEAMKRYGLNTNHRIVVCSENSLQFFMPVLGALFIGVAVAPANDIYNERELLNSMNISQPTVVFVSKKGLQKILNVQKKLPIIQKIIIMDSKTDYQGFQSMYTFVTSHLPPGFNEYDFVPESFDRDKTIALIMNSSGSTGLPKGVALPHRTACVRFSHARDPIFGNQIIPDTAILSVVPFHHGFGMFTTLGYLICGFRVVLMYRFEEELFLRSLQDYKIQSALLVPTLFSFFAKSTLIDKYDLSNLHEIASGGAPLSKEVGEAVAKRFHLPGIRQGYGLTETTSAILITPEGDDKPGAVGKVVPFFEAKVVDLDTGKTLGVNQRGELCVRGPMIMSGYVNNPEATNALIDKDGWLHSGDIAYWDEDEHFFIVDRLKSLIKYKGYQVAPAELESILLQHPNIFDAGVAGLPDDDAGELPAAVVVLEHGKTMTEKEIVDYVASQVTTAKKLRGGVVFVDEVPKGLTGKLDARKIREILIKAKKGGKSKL

SMILES | Potency
O=C(Cc1ccccc1)Nc1ccc(C(=O)Nc2ccccc2C(=O)O)cc1 | 9.19 µM (active)
CN=c1scc(-c2ccccc2F)n1/N=C/c1ccc[nH]1 | 0.0163 µM (active)
COc1ccc2nc(NC(=O)CCc3nc(-c4ccccc4F)no3)sc2c1 | inactive
O=C(Cc1ccccc1)Nc1ccccc1C(=O)Nc1ccc(C(=O)O)cc1 | inactive
COc1cc(OC)cc(-c2nc3ccccc3s2)c1 | 3.66 µM (active)
O=C(Nc1cccc(-c2nc3ccccc3s2)c1)C1=COCCO1 | 7.3 µM (active)
COc1cccc(-c2nc3ccccc3s2)c1 | 0.517 µM (active)
Cc1ccc(C(=O)Nc2ccccc2C(=O)O)cc1S(=O)(=O)N1CCCCCC1 | 0.919 µM (active)
Oc1ccc(-c2nc3ccccc3s2)c(O)c1 | 1.83 µM (active)
Cc1cccc(NS(=O)(=O)c2cccc(C(=O)Nc3cccc(C(=O)O)c3)c2)c1 | inactive
COc1ccc(-c2cccc(C(=O)Nc3cccc(C(=O)O)c3)c2)cc1 | 13 µM (active)
CCOc1ccc(C(=O)Nc2cccc(C(=O)O)c2)cc1Cl | 0.919 µM (active)
CCOc1c(Cl)cc(C(=O)Nc2ccccc2C(=O)O)cc1Cl | 11.6 µM (active)
CN(C)S(=O)(=O)c1ccc(C(=O)Nc2ccccc2C(=O)O)cc1 | 9.19 µM (active)
COc1ccc2nc(NC(=O)c3ccco3)sc2c1 | 0.291 µM (active)
CC(=O)Nc1cccc(C(=O)Nc2ccccc2C(=O)O)c1 | 20.6 µM (active)
CC(C)c1ccc(-c2nc3ccccc3s2)cc1 | 0.013 µM (active)
Cc1ccc(C(=O)O/N=C(\N)c2ccccn2)cc1 | 0.0092 µM (active)
O=C(O)c1cccc(NC(=O)c2ccc(COc3ccc(Cl)cc3)cc2)c1 | 18.3 µM (active)
Cc1ccc(S(=O)(=O)N2CCN(C(=O)c3ccccc3-c3nc4ccccc4s3)CC2)c(C)c1 | inactive

SMILES | Potency
O=C(Nc1c(Cl)cc(Cl)cc1-c1nc2ccccc2s1)c1ccc(Br)o1 | inactive
O=C(Nc1ccccc1C(=O)O)c1cccc(S(=O)(=O)N2CCCC2)c1 | 18.3 µM (active)
Cc1c(NC(=O)c2cccs2)cccc1-c1nc2ccccc2s1 | 3.26 µM (active)
COc1ccccc1C(=O)Nc1ccc(C(=O)O)cc1 | inactive
Cc1cccc(C(=O)Nc2ccc(-c3nc4ccccc4s3)cc2Cl)c1 | 18.3 µM (active)
O=C(Nc1ccc(-c2nc3ccccc3s2)cc1)C1=COCCO1 | 0.0259 µM (active)
O=C(Nc1ccccc1C(=O)O)c1cccc(NC(=O)c2ccccc2Br)c1 | 14.6 µM (active)
Cc1c(NC(=O)C(C)(C)C)cccc1-c1nc2ccccc2s1 | 1.46 µM (active)
Cc1ccccc1C(=O)Nc1cccc(C(=O)Nc2ccccc2C(=O)O)c1 | 16.3 µM (active)
Cc1ccc(NS(=O)(=O)c2ccc(Cl)c(C(=O)Nc3cccc(C(=O)O)c3)c2)cc1 | inactive
CCCC(=O)Nc1nc2ccc(OCC)cc2s1 | 10.3 µM (active)
O=C(Cc1ccc(Cl)cc1)Nc1cccc(C(=O)Nc2ccccc2C(=O)O)c1 | 25.9 µM (active)
O=C(Nc1ccccc1C(=O)Nc1ccccc1C(=O)O)c1ccccc1 | 10.3 µM (active)
CCOc1ccc2nc(NC(=O)c3ccoc3C)sc2c1 | 0.183 µM (active)
CC(C)CC(=O)Nc1cccc(C(=O)Nc2ccccc2C(=O)O)c1 | 13 µM (active)
Nc1ccc(C(=O)Nc2ccccc2C(=O)O)cc1 | 3.26 µM (active)
COc1ccc(C(=O)Nc2ccccc2C(=O)Nc2ccc(C(=O)O)cc2)cc1 | 0.517 µM (active)
O=C(Nc1cccc(-c2nc3ccccc3s2)c1)c1cc(-n2cnnc2)ccc1Cl | 3.66 µM (active)
O=C(Nc1ccccc1-c1nc2ccccc2s1)c1cccnc1 | inactive
O=C(O)c1cccc(NC(=O)c2cccc(NC(=O)C3CCCO3)c2)c1 (stereo not given) | 18.3 µM (active)

Source: PubChem BioAssay AID602358 (National Center for Advancing Translational Sciences (NCATS), 2012)
